# High-throughput results (PubChem)
# AmpC detergent – blocks E. coli AmpC beta-lactamase in detergent assay | Potency, µM (doses to about 114 µM), without a hit: at the highest dose activity change, negative = inhibition, actives largely listed as inhibitors | P00811 | actives 0.041% (n = 370,000) | AmpC hydrolysis of nitrocefin, absorbance 480 nm, 0.01% Triton;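 note: potency is the fitted concentration of half-maximal effect; 0% = no-compound wells and -100% = no-enzyme wells; nearly all actives have a fitted effect of over 25% in size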
# Target sequence (P00811 whole entry, looked up): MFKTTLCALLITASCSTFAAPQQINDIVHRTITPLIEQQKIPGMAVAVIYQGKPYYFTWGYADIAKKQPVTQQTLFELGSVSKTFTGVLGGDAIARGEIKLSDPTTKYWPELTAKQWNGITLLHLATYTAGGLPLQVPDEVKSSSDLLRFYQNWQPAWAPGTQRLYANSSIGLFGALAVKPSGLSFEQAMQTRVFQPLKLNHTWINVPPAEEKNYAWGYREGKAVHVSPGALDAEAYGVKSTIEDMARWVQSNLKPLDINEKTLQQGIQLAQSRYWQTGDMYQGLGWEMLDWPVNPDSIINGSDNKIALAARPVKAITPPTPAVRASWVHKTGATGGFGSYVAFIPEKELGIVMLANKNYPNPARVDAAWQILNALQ
#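 20 mM phosphate pH 7.0 + 0.01% (detergent screen) or 0.0001% Triton X-100; 5.3 nM AmpC reagent; cpd preinc 15 min RT; nitrocefin (800 uM stock) to start; A480 q20 s × 4 min; Activity was normalised to no-enzyme and no-compound control wells.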
# AmpC inh no detg – blocks E. coli AmpC beta-lactamase in detergent-free assay | actives 0.52% (n = 330,000) | AID 485341 | P00811 | Potency, µM (highest dose often 57.1 µM), for inactives: at the highest dose activity change, negative = inhibition, actives largely listed as inhibitors | AmpC nitrocefin hydrolysis, absorbance 480 nm, 0.0001% Triton;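 note: potency is the fitted concentration of half-maximal effect; plate controls were no compound for no effect and no enzyme for full effect; nearly all actives have a fitted effect of over 20% in size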
#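 AmpC (5.3 nM in the dispensed reagent) in 20 mM phosphate pH 7.0 with 0.01% (detergent screen) or 0.0001% Triton X-100 was preincubated with compounds for 15 min at room temperature. Nitrocefin was then added from an 800 uM solution, and hydrolysis was followed at 480 nm.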
# NS1 function inh – influenza NS1 inhibition; Potency, µM (doses to about 46.1 µM), for inactives: top-dose activity, positive = more growth; actives 0.4% (n = 270,000); AID 2326; calls by dose curve; note: potency is the fitted concentration of half-maximal effect; actives are rising curves; nearly all actives have a fitted effect of over 50% in size
#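 Compounds were scored for reversing the slow growth caused by influenza A NS1 in S. cerevisiae, measured by optical density at 600 nm. Assay medium contained 2% galactose at pH 6.0; NS1-free yeast of the same strain were the positive control.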
# Cycloheximide cs – counter-screen for Shiga toxin inhibitors: cycloheximide protein synthesis inhibition; AID 2314; max response, %; actives 12% (n = 300,000); cell reporter, cycloheximide protein synthesis inhibition counterscreen; in the data active = max response mostly above about 13%, no sharp cut-off; inactive = mostly below about 14%; note: read at 38.3 µM for the half of the compounds with a filed dose; 0% is about no effect
# Shiga inhibitor – blocks Shiga toxin action in Vero cells. Vero cells, Shiga toxin protein synthesis inhibition reporter. inhibition, % at 38.7 µM. actives 9.2% (n = 290,000). AID 2315; in the data active = inhibition mostly above about 28%, no sharp cut-off; inactive = mostly below about 43%; note: 0% is about no effect
# An asterisk follows results filed as active; ? = inconclusive; . = no result given; + = active, no number; [ ] = remark or other dose. Many of the other results were omitted from the sample, so hits are more common in it than they were. Unless noted, calls come from the whole dose curve; as a rule, active = well fitted curve in the direction sought with a large enough effect; inconclusive = small, poorly fitted or top-dose-only effect, or another doubt; inactive = no such curve, though single readings can be large; an effect the other way counts as inactive or inconclusive.
SMILES,AmpC detergent,AmpC inh no detg,NS1 function inh,Cycloheximide cs,Shiga inhibitor
Cc1ccc(N=Nc2ccc(O)c3ncccc23)cc1C,7%,-25%,.,28*,100*
Fc1ccc(Cn2ccc(-c3cnc(-c4ccccc4)s3)n2)cc1,9%,-21%,-87%,39*,67
CC1CCc2c(C(=O)Nc3ccc(OC(F)(F)F)cc3)csc2C1 (configuration not stated),-15%,-41%,14%,10,5
Cc1cccn2c(=O)c3cc(C(=O)N4CCN(Cc5ccccc5)CC4)sc3nc12,-1%,143%,.,.,.
CCCCOc1ccc(C(=O)NC)cc1,?,-19%,-32%,21,20
COC(=O)Cc1[nH]n(-c2ccccc2)c(=O)c1C(C)=Nc1ccccc1,3%,-8%,.,5,15
Oc1c(-c2cc(-c3ccco3)[nH]n2)ccc2ccccc12,?,?,-51%,48*,149*
Cc1ccc(S(=O)(=O)N(C)CC(=O)N/N=C/c2ccc(C)o2)cc1,-4%,13%,1%,11,-2
COc1ccc(-c2nnc(SCc3nc4ccccc4s3)n2C(C)C)cc1,5%,16%,-24%,28*,86*
Cc1nc(-c2ccc(C(=O)Nc3cccc(F)c3)cc2)cs1,-17%,64%,5%,17*,18*
CCC(=O)Nc1cccc(C(=O)OCC(=O)c2ccccc2Cl)c1,-6%,12%,17%,31*,74*
COc1ccc(C(=O)/C=C/c2ccc(OC)c(CN3CCOCC3)c2)cc1,?,113%,7%,12,-5
COc1ccc(-n2c(COc3ccccc3)n[nH]c2=S)cc1,-10%,-23%,17%,2,.
Cc1cc(C)cc(OCCCn2c(-c3ccc(Cl)cc3)nc3ccccc3c2=O)c1,3%,.,.,.,.
CCN(CC)C(=O)Cn1cc(S(=O)(=O)CC(=O)NC2CCCCC2)c2ccccc21,-6%,12%,2%,-6,-29
O=C(NCc1ccco1)c1cc(-c2ccc(F)cc2)on1,1%,-24%,1%,59*,92*
Cc1ccc(C(=O)Nc2nnc(-c3ccco3)o2)cc1C,-12%,-25%,7%,22*,57*
CC(C)CN1CCc2nc(Nc3ccc(F)cc3F)ncc2C1,16%,.,.,.,.
CCn1c(SCC(=O)Nc2ncc(C(F)(F)F)cc2Cl)nnc1-c1ccccc1,7%,6%,11%,0,-5
COc1cc(Cl)ccc1OCc1cc(C(=O)N2CCN(c3ccccn3)CC2)no1,-14%,83%,-35%,12,17
c1ccc(-c2cnc(CSc3nnc4ccccn34)o2)cc1,-15%,0%,10%,40*,53*
O=C(Nc1nnc(-c2ccco2)o1)c1ccc(Cl)cc1,-4%,-9%,.,29*,42*
Cc1ccc(NC(=O)NC(=O)N(c2ccccc2)S(C)(=O)=O)cc1,2%,-31%,?,27*,50*
CC1=N/C(=C/c2cccnc2)C(=O)O1,5%,-15%,.,34*,26
COC(=O)c1cc2oc(C)cc2n1CC(=O)Nc1cc(Cl)ccc1OC,21%,.,.,.,.
SMILES,AmpC detergent,AmpC inh no detg,NS1 function inh,Cycloheximide cs,Shiga inhibitor
O=C(Nc1ccccc1)c1cc(-c2ccccc2Cl)no1,-1%,-16%,-41%,47*,122*
Brc1ccc(CN2CCN(c3ccccn3)CC2)s1,-5%,14%,-12%,-3,-11
COc1ccc(Cc2nnc(NC(=O)Nc3ccc(C)cc3)s2)cc1OC,-9%,-23%,-3%,15*,43*
COc1cc(/C=C/C(=O)c2cccc([N+](=O)[O-])c2)cc(OC)c1OC,-4%,51%,-5%,-3,-18
CNC(=S)N/N=C/c1ccc(N(C)C)cc1,-6%,-5%,-5%,54*,77*
COc1cc(/C=C2\COC/C(=C\c3ccc(O)c(OC)c3)C2=O)ccc1O,-3%,-55%,-9%,33*,37*
O=C(N/N=C/c1ccc(OCC(=O)N2CCCCC2)cc1)c1ccccc1O,-1%,-38%,-12%,12,22
CC1=C(C(=O)Nc2ccccn2)C(c2ccc(Br)cc2)n2ncnc2N1 (configuration not stated),-14%,-1%,18%,22,24
O=C(CCl)NCc1cc(-c2ccc(Cl)cc2)no1,1%,1%,.,16*,29
COc1ccc(C(=O)N2CCOCC2)cc1S(=O)(=O)N1CCCc2ccccc21,0%,91%,.,2,-1
O=C(Nc1ccnn1C1CCN(C2CCOCC2)CC1)c1cccc(F)c1,-3%,-10%,-5%,-11,-11
Cc1ccc(-n2nc(C(=O)NC(C)C)c(=O)n(C)c2=O)cc1,1%,.,.,.,.
O=C(NC1CCCC1)C1CCC(CNS(=O)(=O)c2ccccc2)CC1 (configuration not stated),-7%,-3%,-1%,10,3
O=C(Cc1ccccc1)Nc1ccc(NC(=O)Cc2ccccc2)c(Cl)c1,-10%,-8%,5%,-2,-4
Cc1ccc(S(=O)(=O)N2CCN(S(=O)(=O)c3cccs3)CC2)cc1,8%,-6%,-23%,33*,56*
CC1CCCN(C(=O)Cn2ncc3c([nH]c4ccccc43)c2=O)C1 (configuration not stated),13%,.,.,.,.
O=C1c2ccccc2C(=O)c2c(O)c(O)cc(O)c21,.,-20%,.,.,.
O=C(NCCCNC(=O)c1cccs1)c1cccs1,?,-15%,7%,-2,15
O=C1c2ccccc2C(=O)N1Cc1ccco1,-7%,-12%,-1%[9.22 µM],-3,-12
CCC(=O)N(C)/C=C1\Sc2ccccc2C1=O,2%,-9%,-93%,30*,148*
CC[C@H]1CN2CCc3cc(OC)c(OC)cc3[C@H]2C[C@@H]1C[C@H]1NCCc2c1[nH]c1ccc(O)cc21,.,.,2%,.,.
S=C(NCCc1ccccc1)NC1CCC(NC(=S)NCCc2ccccc2)CC1 (configuration not stated),2%,-6%,5%,8,-4
O=C(CC(Nc1ccc(F)cc1)C(=O)OCC(=O)c1cccs1)c1ccccc1 (configuration not stated),?,-30%,-28%,16*,24
CCOC(=O)c1cn2nc(Oc3ccc(NC(C)=O)cc3)ccc2n1,-4%,-9%,1%,25*,59*
O=c1oc2ccccc2cc1-c1nnc(-c2cccc(Br)c2)o1,-21%,-7%,-11%,-3,26
SMILES,AmpC detergent,AmpC inh no detg,NS1 function inh,Cycloheximide cs,Shiga inhibitor
Cc1cccc(OCc2nc(-c3ccc(Br)o3)no2)c1,1%,-17%,.,13,92*
O=C(NCCC1=CCCCC1)c1ccc(Cl)c(S(=O)(=O)N2CCOCC2)c1,2%,13%,-31%,12,+
COc1ccc(N2C(=O)c3ccccc3C2O)cc1 (configuration not stated),-14%,-13%,-7%,20*,.
Cc1ccc2nc(N3CCN(C)CC3)[nH]c2c1,0%,-5%,5%,48*,67*
CCn1nc(C)c(Br)c1-c1nc(-c2ccc(C)cc2)no1,1%,-13%,1%,1,7
C=CCNC(=O)Nc1ccc(OCC)cc1,-5%,-2%,-5%,12*,10
